Most compounds without a hit are left out; they make up all but 4.1% or so of the library.
RecA splice inh = Mtb RecA intein splicing inhibition. 290,000 tested, 0.75% active. inhibition, % (test concentration not listed). cell-free RecA intein splicing, fluorescence. P9WHJ3; in the data active = inhibition above about 30%;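 also: 0% = vehicle wells and 100% = reference inhibitor control wells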
Target sequence (P9WHJ3 whole entry, looked up, canonical isoform): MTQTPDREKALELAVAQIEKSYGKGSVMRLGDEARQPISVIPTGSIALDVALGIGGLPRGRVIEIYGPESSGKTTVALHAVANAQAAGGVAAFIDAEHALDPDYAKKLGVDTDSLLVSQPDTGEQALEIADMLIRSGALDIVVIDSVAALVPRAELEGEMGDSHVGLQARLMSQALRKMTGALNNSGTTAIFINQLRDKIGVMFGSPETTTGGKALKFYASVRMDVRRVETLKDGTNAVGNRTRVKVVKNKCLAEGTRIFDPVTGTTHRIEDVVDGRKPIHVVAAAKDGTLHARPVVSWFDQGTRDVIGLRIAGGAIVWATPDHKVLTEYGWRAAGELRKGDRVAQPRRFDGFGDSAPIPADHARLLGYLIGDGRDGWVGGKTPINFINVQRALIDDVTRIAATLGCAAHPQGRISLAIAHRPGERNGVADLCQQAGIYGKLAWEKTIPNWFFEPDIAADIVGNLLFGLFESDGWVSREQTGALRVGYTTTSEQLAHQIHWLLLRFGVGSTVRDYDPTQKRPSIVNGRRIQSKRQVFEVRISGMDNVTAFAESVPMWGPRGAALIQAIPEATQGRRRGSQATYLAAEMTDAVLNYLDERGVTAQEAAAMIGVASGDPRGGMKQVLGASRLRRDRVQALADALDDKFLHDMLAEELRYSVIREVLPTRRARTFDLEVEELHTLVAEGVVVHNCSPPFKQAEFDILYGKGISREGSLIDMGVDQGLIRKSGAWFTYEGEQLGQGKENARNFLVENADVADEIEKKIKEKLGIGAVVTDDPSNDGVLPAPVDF
GDH-TPI counter-1 = counter-screen for M. tuberculosis FBA inhibitors: GDH-TPI coupled enzymes | GDH-TPI coupled enzyme counterscreen, NADH absorbance | inhibition, % at 4.8 µM | 360,000 tested, 1.2% active; in the data active = inhibition above about 30%;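 also: 0% = DMSO wells and 100% = wells lacking the enzyme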
Vc quorum ag = inducers of Vibrio cholerae quorum light production without autoinducers; V. cholerae BH1578 lux reporter, luminescence, 6 h; activation, % at 18.7 µM; 350,000 tested, 0.16% active; AID 588436; in the data active = activation mostly above about 9.7%, no sharp cut-off
UGM FP inh = inhibitors of M. tuberculosis UDP-galactopyranose mutase; P9WIQ1; purified UGM, fluorescence polarization probe displacement; inhibition, % at 10 µM; 320,000 tested, 0.06% active; in the data active = inhibition above about 10%, passing the limit was not always enough
Rv3671c inh = Rv3671c (M. tuberculosis) protease inhibition; 320,000 tested, 0.048% active; AID 2606; inhibition, % at 5.96 µM; in the data active = inhibition above about 38%;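 also: extracellular domain of Rv3671c used as enzyme; 0% = enzyme with DMSO and 100% = no enzyme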
FBA Mtb inh = inhibits M. tuberculosis FBA enzyme | purified M. tuberculosis FBA, fluorescence read-out | 360,000 tested, 2.3% active | P9WQA3 | inhibition, % at 1 µM;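 also: 0% = vehicle and 100% = reference inhibitor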
Mtb FBA confirm = Mtb FBA inhibition, confirmed. shares compounds with FBA Mtb inh. purified M. tuberculosis FBA, fluorescence read-out. inhibition, % at 1 µM. 5,600 tested, 78% active. AID 651616;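 also: 0% = vehicle wells and 100% = reference inhibitor wells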
GDH-TPI counter-2 = GDH-TPI inhibition counter-screen for FBA inhibitors; shares compounds with FBA Mtb inh; GDH-TPI coupled enzyme counterscreen, fluorescence; inhibition, % at 1 µM; 5,600 tested, 81% active; in the data active = inhibition above about 10%
GDH-TPI DR = inhibits GDH-TPI coupling enzymes in dose response. shares compounds with FBA Mtb inh. GDH-TPI coupled enzyme assay, fluorescence, artifact counterscreen. IC50, µM. 170 tested, 79% active; call rule not given here
* = called active by the depositor; i = inactive; x = no result given; + = active, no number. Rule as the data show it, unless noted: active = inhibition above about 27%; inactive = the rest.

SMILES	RecA splice inh	GDH-TPI counter-1	Vc quorum ag	UGM FP inh	Rv3671c inh	FBA Mtb inh	Mtb FBA confirm	GDH-TPI counter-2	others
CC(=O)N1CCN(C(=O)c2cccc(S(=O)(=O)N3CCOCC3)c2)CC1	x	12	i	x	x	2	x	x
O=C(Cn1c(=O)[nH]c2ccccc2c1=O)N1CCN(Cc2ccc3c(c2)OCO3)CC1	0	-2	0	2	-3	5	x	x
COc1c(C)cc(C(O)c2ncc(-c3cccc4ccccc34)[nH]2)cc1C (stereo unspecified)	x	1	0	x	x	35*	+	+
COc1ccc(-c2cc(C(F)(F)F)n3nc(C(=O)NCCN4CCOCC4)cc3n2)cc1	-39	8	2	2	-6	39*	-1	-5
O=C(CCC1CCCC1)NNC(=O)c1ccc(F)cc1	x	10	i	-1	-1	1	x	x
CCOc1ccc(CCNC(=O)c2c(C)nn(-c3ccccc3)c2Cl)cc1OCC	3	4	i	-2	7	3	x	x
CCSc1n[nH]c2nc3c(c(=O)n12)C1(CCCC1)Cc1ccccc1-3	-25	4	-2	1	9	28*	-2	-4
NC(=O)c1cccn(Cc2ccc(C(F)(F)F)cc2)c1=O	-1	11	i	-4	5	52*	96*	72*
COc1cccc(C=NN(C)c2c([N+](=O)[O-])cc(C(F)(F)F)cc2[N+](=O)[O-])c1O	x	x	x	x	x	-8	x	x
COc1ccccc1CN1CC(C(=O)NCc2cnn(C)c2)CCC1=O (stereo unspecified)	0	-1	1	-3	-8	4	x	x
COc1ccc(-c2nc3n(c2C)Cc2ccccc2-3)cc1	0	7	0	1	-3	111*	101*	93*
COC(=O)c1cccc(NC(=O)CCc2c(C)noc2C)c1	x	-2	i	-1	0	2	x	x
N#Cc1nc(COc2ccccc2)oc1NCCN1CCOCC1	-2	-5	0	-2	8	3	x	x
O=C1c2ccccc2C(=O)N1CCC1(O)C(c2ccccc2)=Nc2ccccc21 (stereo unspecified)	x	17	-1	x	x	-2	x	x
C=CCn1c(=N)c(C#N)cc2c(=O)n3ccccc3nc21	i	2	-1	-2	-3	51*	128*	111*
CCCCN(CC)CCNC(=O)c1cc2c(=O)[nH]c3ccccc3c2s1	0	21	-1	1	-6	39*	+	+
CN(C)c1ccc(C#Cc2ccc3cc(CCCO)oc(=O)c3c2)cc1	x	28	2	2	-3	6	x	x
CCOc1cccc(C(=O)N/N=C/c2coc3ccccc3c2=O)c1	4	0	i	-3	-3	0	x	x
Cc1cc(C)nc(Sc2ccc(C=O)cc2[N+](=O)[O-])n1	2	1	1	-3	5	-3	x	x
CC(=O)Oc1ccc(Cn2c(C)c(C(=O)NCc3ccc4c(c3)OCCO4)sc2=O)cc1	x	-7	-1	x	x	-1	x	x
CCc1cc2c(=O)c(-c3ccc4c(c3)OCCO4)coc2c(CN2CCCCC2C)c1O (stereo unspecified)	-2	14	1	4	-1	45*	70*	70*
COc1ccc(-c2cc3cc(OC)c(OC)cc3cn2)cc1	x	10	-1	-2	-12	89*	45*	33*
CCOC(=O)c1c(-c2ccccc2)nc2ccccn12	-1	1	i	2	2	0	x	x
CN(C)c1c(-c2ccccc2)cc(-c2ccccc2)[nH]c1=O	-9	3	0	x	x	7	x	x
CC(C)C(=O)Nc1sc2c(c1-c1nc3ccccc3[nH]1)CCCC2	3	14	i	2	-17	43*	+	182*
SMILES	RecA splice inh	GDH-TPI counter-1	Vc quorum ag	UGM FP inh	Rv3671c inh	FBA Mtb inh	Mtb FBA confirm	GDH-TPI counter-2	others
Cc1ccc(S(=O)(=O)Oc2ccccc2)cc1	x	-11	x	x	x	1	x	x
COc1ccc(OC)c(S(=O)(=O)NCC(c2ccco2)N2CCc3ccccc32)c1 (stereo unspecified)	9	8	-12	-1	9	2	x	x
COc1ccc(N(C(=O)c2ccncc2)S(=O)(=O)c2ccc3c4c(cccc24)C(=O)N3C)cc1	-27	18	0	2	-7	0	x	x
Cc1[nH]nc2c1C(C1CC=CCC1)C(C#N)=C(N)O2 (stereo unspecified)	x	3	-1	0	-1	2	x	x
CCC(C)C(=O)Nc1nnc(-c2cccs2)s1 (stereo unspecified)	x	10	i	3	3	32*	51*	47*
COC(=O)c1ccc(C2/C(=C(/O)c3ccc4c(c3)CC(C)O4)C(=O)C(=O)N2Cc2ccncc2)cc1 (stereo unspecified)	0	20	0	-3	-5	8	x	x
COc1cc2cc(Oc3ccc4ccc(=O)oc4c3)c(=O)oc2cc1OC(=O)C=C(C)C	-81	x	x	-2	1	x	x	x
C=CCNC(=O)/C(C#N)=C/c1c(N2CCN(c3ccc(OC)cc3)CC2)nc2c(C)cccn2c1=O	0	15	-6	1	-1	46*	174*	158*
N#CC1=C(N)OC2=C(C(=O)CCC2)C1c1ccoc1 (stereo unspecified)	-1	9	-1	4	2	-4	x	x
O=C(O)CCN1C(=O)C2CCCCC2C1=O (stereo unspecified)	1	7	0	2	5	46*	+	193*
CCOCCCNC(=S)NCCCNc1nc2c(C)c(C)ccc2cc1C#N	x	2	-1	x	x	47*	111*	79*
Cc1cc(OCC(=O)NCc2ccncc2)c2c3c(c(=O)oc2c1)CCC3	-1	2	-1	-6	-4	26	x	x
CCOC(=O)C1CCCN(C(=O)c2cc(-c3ccco3)nc3ccccc23)C1 (stereo unspecified)	x	5	i	x	-1	84*	+	157*
Cc1ccc2nc(-c3ccccn3)oc2c1	-4	17	0	-2	8	103*	42*	30*
O=C1c2ccccc2NC(c2ccc(F)cc2)N1Cc1ccccc1 (stereo unspecified)	0	7	-1	2	-3	57*	79*	55*
CC(Oc1ccc2c(-c3ccccc3)cc(=O)oc2c1)C(=O)NCCCN1CCOCC1 (stereo unspecified)	-2	13	0	-3	2	-1	x	x
COCCNC(=O)c1cc2c(-c3ccc(Cl)cc3)nn(C)c2s1	x	5	0	1	-20	79*	69*	54*
Cc1cc(C)c2nc(-c3ccccn3)cc(C(=O)NCCc3ccc(S(N)(=O)=O)cc3)c2c1	6	5	-2	3	-41	39*	164*	133*

Bioassay records as filed in PubChem BioAssay.
